Compounds with a hit are over-represented: about 1.1% of the library has one in this group of screens.
OPRM1-OPRD1 inv = inverse agonist of human OPRM1-OPRD1 heterodimerization. inhibition, % at 9.3 µM. P35372+P41143. cell-based MOR-DOR heterodimer luminescence, inverse agonism. 340,000 tested, 0.21% active; in the data active = inhibition above about 22%, passing the limit was not always enough;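 note: 0% = cells with DMSO and 100% = wells without cells with DMSO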
HTR5A ag = counter-screen for OPRM1-OPRD1 agonists: human HTR5A agonism; AID 504692; P47898; 340,000 tested, 0.61% active; HTR5A agonist assay, luminescence, cell-based; activation, % at 9.3 µM; in the data active = activation mostly above about 9.5%, no sharp cut-off; inactive = mostly below about 7.6%;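 note: 0% = cells with vehicle only and 100% = reference agonist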
Target sequence (P47898 whole entry, looked up): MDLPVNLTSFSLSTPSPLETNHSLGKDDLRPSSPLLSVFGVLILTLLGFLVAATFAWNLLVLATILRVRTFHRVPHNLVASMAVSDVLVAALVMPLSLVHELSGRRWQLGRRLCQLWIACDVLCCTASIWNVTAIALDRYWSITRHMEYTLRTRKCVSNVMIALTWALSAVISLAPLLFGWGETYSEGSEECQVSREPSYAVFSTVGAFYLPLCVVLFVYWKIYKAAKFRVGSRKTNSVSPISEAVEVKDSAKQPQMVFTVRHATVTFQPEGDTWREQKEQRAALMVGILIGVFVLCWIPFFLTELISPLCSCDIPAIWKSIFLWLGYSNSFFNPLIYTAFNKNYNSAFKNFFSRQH
HTR5A inv ag = HTR5A inverse agonism, opioid heterodimer counter-screen; inhibition, % at 9.3 µM; HTR5A cell line, luminescence; 340,000 tested, 0.083% active; P47898; in the data active = inhibition mostly above about 23%, no sharp cut-off; inactive = mostly below about 18%;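 note: 0% = cells with DMSO and 100% = no-cell wells with DMSO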
MOR-DOR ag = agonists of human mu-delta opioid receptor heterodimerization. cells, OPRM1-OPRD1 heterodimerization, luminescence. 340,000 tested, 0.3% active. activation, % at 9.3 µM;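 note: 0% = vehicle-treated cells and 100% = reference agonist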
MOR-DOR ag conf = OPRM1-OPRD1 heterodimer agonism, confirmation; shares compounds with MOR-DOR ag; cells, MOR-DOR heterodimerization, luminescence complementation; activation, % at 9.3 µM; 830 tested, 45% active;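 note: 0% = vehicle-treated cells and 100% = reference agonist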
HTR5A ag ctr2 = activates human HTR5A in OPRM1-OPRD1 agonist counter-screen; shares compounds with MOR-DOR ag; HTR5A agonist counterscreen, cell luminescence; activation, % at 9.3 µM; 830 tested, 8% active; AID 504905; in the data active = activation above about 17%;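 note: 0% = vehicle-treated cells and 100% = reference agonist response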
Starred values were filed as active, the others as inactive; i = inactive; x = not tested or not shown. Cut-off read from the data, not from the text of the source, unless noted: active = activation above about 18%; inactive = the rest.

SMILES	OPRM1-OPRD1 inv	HTR5A ag	HTR5A inv ag	MOR-DOR ag	MOR-DOR ag conf	HTR5A ag ctr2
CCOc1ccc(NC(=O)C2CCCN2S(=O)(=O)c2ccc3c(c2)C(C)(C)C(=O)N3C)cc1 (stereo not given)	-3.2	0.5	-1.4	0.6	x	x
CCOc1ccccc1OCCCC(=O)Nc1cccc(-n2cnnn2)c1C	10.4	-0.5	1.1	-2.7	x	x
CN(C)C(CNC(=O)C1CCN(S(=O)(=O)c2cccc(C(F)(F)F)c2)CC1)c1ccccc1 (stereo not given)	-119.3	0.1	-0.3	22.4*	139.8*	2.8
CCN(Cc1ccccc1)S(=O)(=O)c1ccc(C(=O)N(CCCN(C)C)c2nc3c(F)cccc3s2)cc1	i	-0.9	-6.5	144.2*	26.4*	3.3
Cc1cc(/C=C2/C(=O)NN(c3ccccc3)C2=O)c(C)n1-c1ccc(O)cc1	-314.4	-3.0	8.9	60.7*	50.2*	-4.8
O=C(Nc1ccccc1N1CCOCC1)C1=NN(c2ccccc2)C(=O)CC1	3.9	3.1	-9.5	-0.6	x	x
CNC[C@H](CC1CCCCC1)NC[C@H](Cc1ccccc1)NCCC12CC3CC(CC(C3)C1)C2	i	0.3	-59.6	95.3*	163.7*	39.3*
CCN(CC)CCCn1c2c(c(SCC(=O)Nc3ccccc3Cl)nc1=O)CCC2	5.1	-1.7	4.2	-1.0	x	x
COC(=O)CCCNC(=O)c1ccc(OC2CCN(CCc3ccccc3)CC2)cc1	-259.8	-2.3	2.0	37.9*	34.6*	-1.1
CN(C)CCCN(C(=O)c1ccc2c(c1)CCCC2)c1nc2c(F)cccc2s1	-27.9	4.0	-15.0	5.2	x	x
CC1=C(C(=O)Nc2nc3ccccc3s2)C(c2ccco2)C(C#N)=C(SCC(=O)NC2CCCCC2)N1 (stereo not given)	-129.7	1.1	2.6	25.6*	17.8	1.2
CCOC(=O)c1cc(NC(=O)c2cc(C)on2)cc(C(=O)OCC)c1	-118.8	7.6	-8.2	21.9*	3.3	3.1
Cc1ccc(OCCOc2ccc(Br)cc2/C=N\NC(N)=O)cc1	-97.8	8.4	-20.1	19.8*	1.2	70.9*
COc1ccc(C(CNC(=O)c2ccc(S(=O)(=O)N(C)C)cc2)N(C)C)cc1 (stereo not given)	i	-3.5	8.9	95.3*	104.8*	0.3
Cc1ccccc1Nc1nc(-c2ccccc2)c(C(=O)Nc2cccnc2)s1	12.1	-0.3	-4.2	-2.6	x	x
COc1cc2c(cc1OC)CN(c1ccc(F)cc1[N+](=O)[O-])CC2	13.1	1.6	-5.8	-2.7	x	x
CCN(CC)CCOC(=O)/C=C/c1ccccc1	14.2	0.5	-11.8	-2.7	x	x
Cc1cc(Cl)ccc1OCC(=O)N[C@@H](Cc1ccccc1)c1nc2ccccc2[nH]1	-128.1	5.7	-25.0	24.1*	44.2*	2.4
CCN(C(=O)COC(=O)/C=C/c1nc2ccccc2s1)c1c(N)n(Cc2ccccc2)c(=O)[nH]c1=O	12.0	3.2	-8.0	-2.9	x	x
CC[C@@H](C)[C@H](CNC)NC[C@@H](Cc1cccc2ccccc12)NCCc1cccc(C(F)(F)F)c1	-127.6	9.2	-76.8	23.7*	-2.2	1.9
Cc1c2ccccc2c(C)c2c1ccc1ccccc12	-100.4	6.7	-23.9	18.6*	-2.3	-1.9
COc1ccc(C(CNC(=O)C(C)c2ccc3cc(OC)ccc3c2)N(C)C)cc1 (stereo not given)	-187.9	5.2	-15.5	23.3*	55.8*	-3.9
Cc1c(CCOC(=O)c2ccccc2)sc[n+]1CC(=O)c1ccc(Br)cc1	-288.0	5.8	-17.2	35.7*	54.0*	-1.0
COc1cccc(CN(C)CCCn2ccc(NC(=O)OCc3ccccc3)nc2=O)c1	1.4	-0.6	2.2	-0.3	x	x
COc1ccccc1-c1nc(SCC(=O)N2CCC(C(N)=O)CC2)n[nH]1	12.6	1.9	-5.6	-3.4	x	x
O=C(CCN1C(=O)/C(=C/c2ccccc2)SC1=S)NCCCN1CCOCC1	-14.0	8.2	-23.4	2.2	x	x
CCOCCc1nnc(NC(=O)c2cc(OC)c(OC)cc2[N+](=O)[O-])s1	10.4	-3.4	9.3	-2.0	x	x
CCSc1nnc(NC(=O)c2cc(-c3ccccc3O)n[nH]2)s1	-171.2	0.8	-15.0	32.1*	10.0	0.8
NC(N)=N/N=C/c1ccc(OCc2ccccc2Cl)cc1	-123.9	5.3	-10.4	22.0*	6.7	-3.8
